From article PMC4336329 (PLoS ONE, 2015)
The whole screen tested about 310,000 compounds, of which about 14,000 (4.5%) showed an effect of 50% or more. The effect is printed as a negative number. What follows is part of a selection rich in strong results, with near analogues and random picks from the rest.

These compounds were tested against human ether-à-go-go-related gene (hERG) potassium channel (human, UniProt Q12809) (assay: primary screen, population patch clamp on CHO cells stably expressing hERG; higher = less effect of the substance).
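Further: peak tail current of the secondary pulse compared with the same well before compound.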

Chain of human ether-à-go-go-related gene (hERG) potassium channel (Q12809 whole entry, looked up): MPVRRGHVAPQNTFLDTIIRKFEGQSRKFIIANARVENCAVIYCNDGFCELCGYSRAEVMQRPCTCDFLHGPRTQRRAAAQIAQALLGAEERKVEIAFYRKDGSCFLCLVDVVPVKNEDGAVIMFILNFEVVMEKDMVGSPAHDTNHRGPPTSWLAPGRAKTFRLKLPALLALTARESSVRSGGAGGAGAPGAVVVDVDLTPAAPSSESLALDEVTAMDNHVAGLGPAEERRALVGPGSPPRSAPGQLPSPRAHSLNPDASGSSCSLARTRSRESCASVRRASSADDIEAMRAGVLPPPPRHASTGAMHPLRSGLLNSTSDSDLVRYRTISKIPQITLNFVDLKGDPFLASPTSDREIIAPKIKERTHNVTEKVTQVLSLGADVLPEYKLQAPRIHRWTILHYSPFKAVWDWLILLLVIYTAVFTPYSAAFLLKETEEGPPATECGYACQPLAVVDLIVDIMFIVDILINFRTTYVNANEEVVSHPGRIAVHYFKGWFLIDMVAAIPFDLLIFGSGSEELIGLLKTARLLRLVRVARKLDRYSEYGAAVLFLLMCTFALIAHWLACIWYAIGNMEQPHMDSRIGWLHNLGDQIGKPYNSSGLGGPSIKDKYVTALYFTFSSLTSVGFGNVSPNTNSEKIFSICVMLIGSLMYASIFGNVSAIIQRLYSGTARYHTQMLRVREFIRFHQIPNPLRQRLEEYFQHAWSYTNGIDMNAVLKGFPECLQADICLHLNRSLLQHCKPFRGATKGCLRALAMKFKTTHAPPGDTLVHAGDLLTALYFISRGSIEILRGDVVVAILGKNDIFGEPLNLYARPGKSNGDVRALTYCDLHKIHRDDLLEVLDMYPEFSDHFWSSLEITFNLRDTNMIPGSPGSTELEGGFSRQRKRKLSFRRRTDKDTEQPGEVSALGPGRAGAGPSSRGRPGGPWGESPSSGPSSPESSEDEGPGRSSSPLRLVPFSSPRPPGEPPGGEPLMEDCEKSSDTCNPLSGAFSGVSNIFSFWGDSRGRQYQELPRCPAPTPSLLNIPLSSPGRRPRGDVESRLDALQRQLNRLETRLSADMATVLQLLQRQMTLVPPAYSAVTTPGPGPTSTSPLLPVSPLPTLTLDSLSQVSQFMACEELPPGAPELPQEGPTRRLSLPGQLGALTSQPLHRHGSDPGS

Row | Compound | hERG current change (%, negative = inhibition) at 10uM
1 | Cn1c(N2CCN(C(=O)NC34CC5CC(CC(C5)C3)C4)CC2)nc2ccccc21 | 23.2%
2 | Cc1cc(C)cc(C(=O)NC(CC(N)=O)c2ccc(NCC3CC3)c([N+](=O)[O-])c2)c1 (stereo not shown) | -30.4%
3 | CCOC(=O)C1(CCCc2ccccc2)CCN(C2CCC2)CC1 | -74.8%
4 | Cc1ccc(-n2ncc3c(=O)[nH]c(SCC(=O)N4CCN(c5ccccc5)CC4)nc32)cc1 | 3.28%
5 | CCOC(=O)N(Cc1ccccc1)Cc1ccc(C(=O)N[C@@H](Cc2ccccc2)C(=O)O)cc1 | 13.8%
6 | O=C1CCCC2=C1C(c1cccnc1)Nc1ccccc1N2 (stereo not shown) | 5.41%
7 | O=C(Nc1ccc(N2CCN(C(=O)c3ccccc3)CC2)cc1)c1cccnc1 | -1.77%
8 | [N-]=[N+]=NC[C@H](Cc1ccccc1)N1CCN(Cc2ccccc2)CCC1=O | 3.9%
9 | Cc1cc(C)nc(Oc2ccc(Br)cc2Br)n1 | 19.1%
10 | COc1ccc([C@H]2CC(=O)C=C(c3ccc(CO)cc3)C2)cc1 | -4.98%
11 | COc1ccc(C[C@H]2CN3C(=NC[C@@H]3Cc3ccc(O)cc3)N2C[C@H](C)NC(=O)CCC2CCCCC2)cc1 | -66.1%
12 | COc1ccc(C/C(C)=N/NC(=O)c2cc(C)oc2C)cc1 | 4.56%
13 | CCCCCCNC(=O)CCNS(=O)(=O)c1ccc(C)cc1 | -12.8%
14 | Cn1nc(C(F)(F)F)c(-c2ccc(Br)cc2)c1NC(=O)Nc1ccc(F)cc1F | 13%
15 | O=C(Nc1cccc(-c2cccc(Cl)c2)c1)C1CCN(Cc2ccc(CO)o2)CC1 | -68%
16 | Cc1ccc(C)c(NC(=O)CN(C)C(=O)c2ccc(-n3cncn3)c([N+](=O)[O-])c2)c1 | -26.7%
17 | Cc1cc(C)n(-c2cc(N3CCN(C(=O)c4ccccc4C)CC3)ccc2[N+](=O)[O-])n1 | -52.7%
18 | CCO[C@@H]1OC(C(=O)O)=C[C@H](c2cn(C(C)=O)c3ccccc23)[C@H]1CCCO | 13.7%
19 | COc1cc(/C=N\Nc2nc3ccccc3[nH]2)cc(OC)c1OC | -19.8%
20 | O=C(c1ccco1)N1CCN(c2ncnc3c2cnn3-c2ccccc2)CC1 | -64.5%
21 | COC(=O)c1ccsc1NC(=O)CS(=O)(=O)c1ccccc1 | -10.1%
22 | CCc1nnc(NC(=O)CCC(=O)NC2CCCC2)s1 | -3.36%
23 | Cc1cc(NCCCN)nc(-c2ccccc2O)n1 | 10%

Row | Compound | hERG current change (%, negative = inhibition) at 10uM
24 | O=C(NC(Cc1ccccc1)C(=O)O)/C(=C/c1ccc([N+](=O)[O-])cc1)NC(=O)c1ccco1 (stereo not shown) | 12.6%
25 | COc1ccc(CN(Cc2cc3cc(OC)c(OC)cc3[nH]c2=O)C(=O)NC2CCCCC2)cc1 | 7.13%
26 | NS(=O)(=O)c1ccc(NC(NC(=O)c2cccnc2)C(Cl)(Cl)Cl)cc1 (stereo not shown) | 6.08%
27 | Cn1c(O)c(C=Nc2ccccc2-c2ccccc2)c(=O)n(C)c1=O | 4.4%
28 | Cc1ccc(S(=O)(=O)NCC(=O)NCCc2c[nH]c3ccccc23)cc1C | 3.3%
29 | Cc1ccccc1OCC(=O)Nc1cc(S(=O)(=O)N2CCCCC2)ccc1N1CCN(C)CC1 | -28.3%
30 | CCOc1ccc2c(c1)nc(NCCCO)n2Cc1ccccc1 | -20.3%
31 | O=[N+]([O-])c1ccccc1OCC(O)CN1CCN(CC(O)COc2ccccc2[N+](=O)[O-])CC1 (stereo not shown) | -60.2%
32 | COc1ccc(N2CCN(C(=O)c3ccc4c(c3)CCN4S(=O)(=O)c3ccccc3)CC2)cc1 | -23.2%
33 | Cc1ccccc1C(=O)N1CCC(C(=O)N(C)CCOc2ccccc2)CC1 | 9.06%
34 | COC(=O)CN(c1ccc(C)cc1)S(=O)(=O)c1ccc(F)cc1 | -19.9%
35 | OC(c1ccccc1)(c1ccccc1)C1CCN(C(=S)NCCc2ccccc2)CC1 | 16.3%
36 | NC(=O)CCn1cnc2ccccc21 | 6.28%
37 | CSc1ccccc1NC(=O)CSCc1ccc(C)cc1 | -7.79%
38 | O=C(c1cccc(S(=O)(=O)N2CCCC2)c1)N1CCN(c2ccccc2)CC1 | -13%
39 | CCOC(=O)N1CCC(=NNc2ccc(S(=O)(=O)N3CCOCC3)cc2[N+](=O)[O-])CC1 | -61.3%
40 | CCCc1nnc(NC(=O)c2cc(OC)cc(OC)c2)s1 | -4.25%
41 | CCN(CC)c1ccc(S(=O)(=O)N2CCOCC2)cc1NC(=O)CN1CCN(Cc2ccccc2)CC1.Cl | -45.7%
42 | Cc1onc(-c2ccccc2Cl)c1C(=O)N1CCN(c2ncccn2)CC1 | 2.45%
43 | Cc1ccc(S(=O)(=O)N2CCN(S(=O)(=O)c3ccc(C)cc3)C2)cc1 | -24.9%
44 | Cc1cc2oc(=O)cc(CN3CCCCC3C)c2cc1C(C)C (stereo not shown) | -22%
45 | CCOC(=O)C1CCN(CC(O)COc2ccc(C(C)(C)C)cc2)CC1.Cl (stereo not shown) | -70.4%
46 | O=C(NC(=S)NCCN1CCOCC1)c1ccc(Cl)cc1 | -13.2%

Row | Compound | hERG current change (%, negative = inhibition) at 10uM
47 | CCn1nc(C)c(CNC(=O)CC2C(=O)NCCN2CC(C)C)c1C (stereo not shown) | 11.7%
48 | O=C(CN1C(=O)NC2(CCc3ccccc32)C1=O)NCC(F)(F)F (stereo not shown) | 2.18%
49 | Cc1occc1-c1nnc(SCC(=O)NC2CCCC2)n1C | 15.5%
50 | CCC(CO)N=CC1=C(O)CC(c2ccccc2)CC1=O (stereo not shown) | 17.1%
51 | CCNc1nc(N2CCOCC2)nc(N(c2ccccc2)c2ccccc2)n1 | -12.9%
52 | O=C(Nc1cccc(C(F)(F)F)c1)C(Sc1ncnc2ccccc12)c1ccccc1 (stereo not shown) | 0.968%
53 | COC(=O)c1c(C)oc(C)c(C(=O)OC)c1=O | 5.25%
54 | CCn1c(SCC(=O)Nc2ccc(C)cc2)nc2nc3c(cc2c1=O)CCCC3 | -43.6%
55 | O=C(NCCNC(=O)c1cccnc1)c1ccc(Br)cc1 | 14.6%
56 | COc1ccc(CN2CCC(CO)(CCOc3ccccc3)CC2)cc1C | -81.8%
57 | O=C(NCCO)/C(=C\c1ccc(Br)cc1)NC(=O)c1cccs1 | -3.91%
58 | O=C(CSc1nnc(-c2ccccc2O)n1Cc1ccccc1)NNC(=O)c1ccccc1O | 0.52%
59 | COc1nccnc1NS(=O)(=O)c1ccc(NCc2ccccc2O)cc1 | 7.4%
60 | Cc1ccc2cccnc2c1N | 4.5%
61 | O=S(=O)(/N=C(/Nc1ccccc1)C(F)(F)F)c1ccccc1 | -20.7%
62 | O=C(NCCc1ccco1)C(=O)NCC1CCCN1S(=O)(=O)c1ccccc1 (stereo not shown) | -33.5%
63 | Cc1ccc2c(c1)N(C(=O)CCC(=O)NCCCN1CCC(Cc3ccccc3)CC1)CCO2 | -77.1%
64 | COc1ccc(Cl)cc1NC(=O)CN(C)C(=O)CCC(=O)c1cc(C)sc1C | -29.5%
65 | CCc1ccc(C(=O)NNC(=O)C2CSC3(C)CCC(=O)N23)cc1 (stereo not shown) | -6.99%
66 | CCN(C(=S)Nc1ccc(OC(F)F)cc1)C1CCCCC1 | -22.8%
67 | COc1ccccc1N1CCN(CC(O)c2ccc3cc[nH]c3c2)CC1 (stereo not shown) | -69.3%
68 | CC[C@@H](C)C(NC(=O)OC(C)(C)C)c1cn([C@@H](Cc2ccc(O)cc2)C(=O)N2CCN(C(=O)OC(C)(C)C)CC2)nn1 (stereo partly shown) | -70%
69 | Cc1cc(C)cc(NC(=O)CSc2nnc(-c3ccccc3C)o2)c1 | 3.37%

Row | Compound | hERG current change (%, negative = inhibition) at 10uM
70 | CC(=O)Nc1sc(C)c(C)c1C(=O)OCC(=O)N(CC(C)C)c1c(N)n(Cc2ccccc2)c(=O)[nH]c1=O | -1.37%
71 | COc1ccccc1NC(=S)N(Cc1ccccc1)Cc1cccs1 | 14.9%
72 | CCN(CC)c1ccc(/C=N/NC(=O)CNC(=O)c2ccc3c(c2)OCCO3)cc1 | -5.14%
73 | C/C(=N\O)C1(C)N(O)C(C)(C)C(c2ccco2)=[N+]1[O-] (stereo not shown) | 22.2%
74 | O=C(c1ccc(F)cc1)N1CCN(c2cc(N3CCCCC3)c(F)cc2[N+](=O)[O-])CC1 | -24.6%
75 | O=C(CN1CCN(Cc2ccc(F)cc2Cl)C1=O)NCCCN1CCOCC1 | -2.72%
76 | COCCn1c(=N)c(C(=O)NCc2ccco2)cc2c(=O)n3ccccc3nc21 | -78.1%
77 | COc1cc2c(cc1OC)CN(C(=O)c1ccc(OC)c([N+](=O)[O-])c1)CC2 | 4.43%
78 | O=[N+]([O-])c1ccc(CSc2nnc3ccccn23)cc1 | -57.2%
79 | CCN(CC)c1ncnc2sc(C(=O)N3CCN(c4ccccc4)CC3)c(C)c12 | -50.2%
80 | COc1ccc(C(=O)c2coc3ccc(O)c(CN(C)C)c23)cc1 | -57.9%
81 | O=C(CSc1nc2c(c(=O)n1-c1ccc(Br)cc1)SCC2)NCC1CCCO1 (stereo not shown) | -60.9%
82 | CCOC(=O)C1CCN(S(=O)(=O)c2cccc(-c3cn4ccccc4n3)c2)CC1 | -60.4%
83 | CCCCCN=Cc1c(C)[nH]n(-c2nc3ccccc3s2)c1=O | -65.5%
84 | N#Cc1nc(-c2ccc(OCc3ccccc3)cc2)oc1N1CCOCC1 | 10.4%
85 | CC(NC(=O)C1CCN(S(=O)(=O)c2cnc[nH]2)CC1)c1ccccc1 (stereo not shown) | 3.81%
86 | O=C(c1ccc(NS(=O)(=O)c2cccc([N+](=O)[O-])c2)cc1)N1CCCCCC1 | -23.1%
87 | COc1ccc(OCc2cc(C(=O)N(C)CC3CCCCO3)no2)c(Cl)c1 (stereo not shown) | -17.4%
88 | O=C(NC(=S)NN1CCCCC1c1cccnc1)c1ccc(Cl)cc1Cl (stereo not shown) | -6.98%
89 | COC(=O)c1c(C(=O)OC)c(-c2ccc(OC)cc2)n2c1CS(=O)C2 (stereo not shown) | 10.1%
90 | CCCCCCCCN1[C@@H](CC(=O)O)c2cc(F)ccc2S1(=O)=O | 7.81%
91 | COc1ccc(S(=O)(=O)N(CCC(=O)O)Cc2ccccc2)cc1 | 13.7%
